Inconclusive results are not listed. Activity calls are given as the source filed them. Calls come from the whole dose curve; as a rule, active = well fitted cell-killing curve with a large enough effect; inconclusive = small, poorly fitted or top-dose-only effect, or effect the other way; inactive = flat fitted curve, though single readings scatter.
Assay: Cell Viability - HUV-EC-C (AID 542); note: nearly all actives have a fitted effect of over 35% in size
Conditions: HUV-EC-C endothelial cell viability, qHTS; series mostly up to 92.2 µM; activity change, negative = cytotoxicity: at the top concentration
Excerpt: NIH Chemical Genomics Center [NCGC]
NIH Molecular Libraries Screening Centers Network [MLSCN]
National Institutes of Environmental Health Sciences [NIEHS]
National Toxicology Program [NTP]
We have developed a 1536-well cell-based assay for quantitative high throughput screening (qHTS) against a number of cell lines to determine in vitro cytotoxicity of small molecules. This particular assay uses the HUV-EC-C cell line which is derived from normal human vascular endothelial cells.
NCGC Assay Protocol Summary:
The CellTiter-Glo luminescent cell viability assay (Promega) is a homogeneous method to measure the number of viable cells in culture. The end point readout of this assay is based on quantitation of intracellular ATP, an indicator of metabolic activity, using the luciferase reaction. Luciferase catalyzes the oxidation of beetle Luciferin to oxyluciferin and light in the presence of ATP. The luminescent signal is proportional to amount of ATP present.
Using the CellTiter-Glo luminescent cell viability assay, the amount of cellular ATP was measured in the HUV-EC-C cell line with complete culture medium following compound treatment for 40 hours. The assay was performed in opaque white Kalypsys 1536-well plates. In the screen, tamoxifen and doxorubicin were used as positive controls. Library compounds were measured for their ability to cause acute toxicity in the cell line, as reflected by a decrease in intracellular ATP levels, in a concentration-dependent manner. […] AC50 values were determined from concentration-response data modeled with the standard Hill equation.
qHTS protocol for CellTiter Glo HUV-EC-C cellular assay
[Step] [Parameter] [Value] [Description]
1. Reagent; 5 uL; 1000 HUV-EC-C cells/well
2. Time; 5 hr; 37 °C incubation
4. Controls; 23 nL; Tamoxifen 0.34 uM to 100 uM & Doxorubicin 0.02 nM to 100 uM
5. Time; 40 hr; 37 °C incubation
6. Reagent; 5 uL; CellTiter Glo reagent
7. Time; 20 min; Room Temperature
8. Detection; Luminescence; Viewlux plate reader
Keywords: cell viability, cytotoxicity, HUV-EC-C cell line, luminescence, NTPHTS, NTPHTS_NCGC, NIEHS, EPA, DSSTox, MLSMR, MLSCN, NIH Roadmap, qHTS, NCGC
% is set by controls: 0 for no effect and ±100 for the full control effect; potency is the fitted concentration of half-maximal effect.

Row | Structure (SMILES) | activity change, negative = cytotoxicity | Potency
1 | O=CCCCC=O | -17.8% (inactive) | –
2 | CCCCCCCC/C=C\CCCCCCCC(=O)O | 15.9% (inactive) | –
3 | CC(C)=O | 15% (inactive) | –
4 | CCCCCCCC(=O)O | – | inactive
5 | CCOC(C)=O | -5.08% (inactive) | –
6 | O=S(=O)(O)O | – | inactive
7 | Cc1ccccc1 | – | inactive
8 | Nc1ccn([C@H]2CS[C@@H](CO)O2)c(=O)n1 | 4.07% (inactive) | –
9 | CC1=C(/C=C/C(C)=C/C=C/C(C)=C/CO)C(C)(C)CCC1 | -26.8% (inactive) | –
10 | O=C(O)CCC(=O)C(=O)O | 7.33% (inactive) | –
11 | CC(C)(C)NC(=O)[C@@H]1C[C@@H]2CCCC[C@@H]2CN1C[C@@H](O)[C@H](Cc1ccccc1)NC(=O)[C@H](CC(N)=O)NC(=O)c1ccc2ccccc2n1 | – | 50.1 µM (active)
12 | CCOc1ccc2c(c1)C(C)=CC(C)(C)N2 | 17.7% (inactive) | –
13 | IC(I)I | 4.37% (inactive) | –
14 | CCCCC/C=C\C/C=C\CCCCCCCC(=O)O | -3.74% (inactive) | –
15 | CC(O)CO (stereo unspecified) | – | inactive
16 | CC1=C2[C@@H]([C@H](C)CC[C@H]2/C=C(\C)C(=O)O)[C@H](O)C1 | 4.65% (inactive) | –
